Values joined by “and” are separate entries in the source; they are usually repeats but may differ in a detail not shown here. Identical values can stand only once. A structure can be active in one record and inactive in another. Active and inactive are the calls of the source. How the source made its calls: active means hit-call score of the fitted dose curve at least 0.9, where 1 is the maximum; inactive means score below 0.9.
Assays:
Conditions in all cases: primary human HUVEC with PBMC; actives raise or lower the signal
[1] = BSK_LPS_PGE2: BioMAP Diversity Plus: LPS Assay for Prostaglandin E2 (PGE2) Biomarker Activity (AID 2283082);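 on AC50: secreted prostaglandin E2 measured by ELISA in LPS-stimulated co-culture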
Method in brief: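 HUVEC plus PBMC co-culture stimulated with LPS; secreted PGE2 quantified by ELISA 24 h after chemical dosing. Activity fitted bidirectionally against DMSO as negative control and baseline; parallel SRB total-protein staining served as cytotoxicity check.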

[2] = read-out: Macrophage colony-stimulating factor (MCSF), CSF1 (gene 1435); assay: BSK_LPS_MCSF: BioMAP Diversity Plus: LPS Assay for Macrophage colony-stimulating factor (MCSF) Biomarker Activity (AID 2283083)
Method in brief: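 Compound is added to a human vascular primary co-culture of umbilical vein endothelium and blood mononuclear cells. After 24 h, M-CSF is quantified by ELISA. Signal changes are fitted in both directions against DMSO.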

[3] = read-out: Tissue Factor, F3 (gene 2152); assay: BSK_LPS_TissueFactor: BioMAP Diversity Plus: LPS Assay for Tissue Factor Biomarker Activity (AID 2283084)
Method in brief: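 In this co-culture system of umbilical vein endothelium with PBMC, stimulated with LPS, cell-surface CD142 is detected by ELISA at 24 h. Endpoint values derive from bidirectional fitting, DMSO serving as baseline.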

[4] = read-out: Tumor necrosis factor (Homo sapiens) (UniProt P01375); assay: BSK_LPS_TNFa: BioMAP Diversity Plus: LPS Assay for Tumour Necrosis Factor alpha (TNFa) Biomarker Activity (AID 2283085)
Method in brief: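 Human umbilical vein endothelial cells co-cultured with PBMC were exposed to test chemical and TNFa measured by ELISA 24 h after dosing. Bidirectional curve fitting was done relative to DMSO as negative control and baseline.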

[5] = read-out: Vascular cell adhesion molecule 1 (VCAM1), VCAM1 (gene 7412); assay: BSK_LPS_VCAM1: BioMAP Diversity Plus: LPS Assay for Vascular cell adhesion molecule 1 (VCAM1) Biomarker Activity (AID 2283086)
Method in brief: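 Human umbilical vein endothelial cells co-cultured with peripheral blood mononuclear cells under LPS stimulation were exposed to test chemical for 24 h. VCAM-1 levels were then measured by ELISA, with bidirectional curve fitting relative to DMSO as negative control and baseline.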

[6] = read-out: CD38, CD38 (gene 952); assay: BSK_SAg_CD38: BioMAP Diversity Plus: SAg Assay for CD38 Biomarker Activity (AID 2283087)
Method in brief: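 Fluorescence ELISA of cell-surface CD38 served as the read-out, with either increase or decrease fitted against DMSO controls. Cells were a human umbilical vein endothelium plus PBMC co-culture under SEB/TSST-1 stimulation, measured 24 h after dosing.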

[7] = read-out: CD40, CD40 (gene 958); assay: BSK_SAg_CD40: BioMAP Diversity Plus: SAg Assay for CD40 Biomarker Activity (AID 2283088)
Method in brief: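 Fluorescence ELISA read-out of CD40 from umbilical vein endothelium plus peripheral blood mononuclear cells, sampled 24 h after dosing. Values come from bidirectional curve fitting with DMSO as baseline.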

[8] = read-out: E-selectin (Homo sapiens) (UniProt P16581); assay: BSK_SAg_Eselectin: BioMAP Diversity Plus: SAg Assay for Eselectin Biomarker Activity (AID 2283091)
Method in brief: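 Primary human endothelial cells and peripheral blood mononuclear cells were co-cultured and exposed to chemical for 24 hours. E-selectin levels were then quantified by ELISA, with bidirectional curve fitting normalised to DMSO controls.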

[9] = read-out: CD69, CD69 (gene 969); assay: BSK_SAg_CD69: BioMAP Diversity Plus: SAg Assay for CD69 Biomarker Activity (AID 2283089)
Method in brief: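 HUVEC co-cultured with PBMC were dosed with chemical, and CD69 was measured by ELISA with fluorescence read-out 24 h later. Bidirectional curve fitting used DMSO as negative control and activity baseline.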

[10] = read-out: Monocyte Chemoattractant Protein-1 (MCP1), CCL2 (gene 6347); assay: BSK_SAg_MCP1: BioMAP Diversity Plus: SAg Assay for Monocyte Chemoattractant Protein-1 (MCP1) Biomarker Activity (AID 2283090)
Method in brief: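 MCP-1 levels in the endothelial–PBMC SAg co-culture were quantified by ELISA at 24 h post-dosing; both increases and decreases versus DMSO scored. Cytotoxicity monitored by SRB total protein in parallel cultures.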

Measured: AC50

Chain of E-selectin (Homo sapiens) (P16581 whole entry, looked up): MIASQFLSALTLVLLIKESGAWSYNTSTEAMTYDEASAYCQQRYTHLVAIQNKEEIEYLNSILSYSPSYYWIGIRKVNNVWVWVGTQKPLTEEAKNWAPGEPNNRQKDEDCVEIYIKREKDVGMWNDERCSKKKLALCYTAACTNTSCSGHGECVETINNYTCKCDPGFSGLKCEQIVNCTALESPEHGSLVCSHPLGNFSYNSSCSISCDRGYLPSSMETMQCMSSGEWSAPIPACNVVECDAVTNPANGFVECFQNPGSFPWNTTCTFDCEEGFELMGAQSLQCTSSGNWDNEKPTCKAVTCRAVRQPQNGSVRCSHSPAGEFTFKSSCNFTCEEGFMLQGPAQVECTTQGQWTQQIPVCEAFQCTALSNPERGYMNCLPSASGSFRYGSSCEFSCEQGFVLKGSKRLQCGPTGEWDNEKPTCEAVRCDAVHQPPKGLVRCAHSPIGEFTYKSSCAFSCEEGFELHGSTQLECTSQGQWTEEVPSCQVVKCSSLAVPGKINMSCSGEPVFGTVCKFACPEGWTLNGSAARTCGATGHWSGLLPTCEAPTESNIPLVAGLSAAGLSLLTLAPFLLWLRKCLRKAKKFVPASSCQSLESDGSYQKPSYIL
Chain of Tumor necrosis factor (Homo sapiens) (P01375 whole entry, looked up): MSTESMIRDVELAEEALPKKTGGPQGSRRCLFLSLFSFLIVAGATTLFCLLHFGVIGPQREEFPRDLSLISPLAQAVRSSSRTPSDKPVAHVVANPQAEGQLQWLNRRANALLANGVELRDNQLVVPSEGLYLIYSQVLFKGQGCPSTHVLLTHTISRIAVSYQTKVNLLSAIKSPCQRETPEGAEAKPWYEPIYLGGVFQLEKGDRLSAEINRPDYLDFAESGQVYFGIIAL

O=C(O)C(F)(F)OC(F)(F)C(F)(F)OC(F)(F)C(F)(F)OC(F)(F)C(F)(F)C(F)(F)C(F)(F)F
active: [1] 37.8 µM and 25.8 µM | [2] 55.1 µM and 44.7 µM | [3] 54.8 µM and 30 µM | [4] 50 µM and 46.4 µM | [5] 45.6 µM and 48.4 µM | [6] 45.5 µM and 47.5 µM | [7] 43.7 µM and 45.3 µM | [8] 45.4 µM and 49.9 µM

O=S(=O)(O)C(F)(F)C(F)(F)C(F)(F)C(F)(F)C(F)(F)C(F)(F)C(F)(F)C(F)(F)C(F)(F)C(F)(F)F
inactive: [1] | [2] | [3] | [5] | [6] | [9] | [8]
active: [3] 13.3 µM | [4] 8.87 µM and 13.3 µM | [7] 13.3 µM and 7.42 µM | [8] 7.15 µM

CCCCCCCCCCCCOS(=O)(=O)O
not listed: [6] | [9] | [10]
inactive: all other assays above

O=C(CCCN1CCC(O)(c2ccc(Cl)cc2)CC1)c1ccc(F)cc1
active: [3] 20 µM
not listed: [6] | [9]
inactive: all other assays above

NC(=NCCCCCCN=C(N)/N=C(\N)Nc1ccc(Cl)cc1)/N=C(\N)Nc1ccc(Cl)cc1
inactive: [1]
active: [2] 4.92 µM | [3] 4.98 µM | [4] 20.5 µM | [5] 6.08 µM | [7] 5.1 µM | [8] 5.02 µM

O=C1c2ccc(O)c(O)c2C(=O)c2c(O)ccc(O)c21
not listed: [6] | [10]
inactive: all other assays above

CCCCC(CC)C(=O)O (stereo not drawn)
not listed: [6] | [9] | [10]
inactive: all other assays above

C=CC(=O)OCCC(F)(F)C(F)(F)C(F)(F)C(F)(F)C(F)(F)C(F)(F)C(F)(F)C(F)(F)F
not listed: [6] | [9]
inactive: all other assays above

CCCCCc1ccc(O)cc1
active: [1] 1.39 µM | [2] 27.2 µM | [3] 29 µM | [4] 31.4 µM | [5] 32.4 µM | [7] 29.6 µM | [8] 26.8 µM

C=CC(=C)CC/C=C(\C)CCC=C(C)C
not listed: [6] | [9] | [10]
inactive: all other assays above

O=C(NO)c1ccccc1
not listed: [6] | [9]
inactive: all other assays above

CC(C)(C)c1ccc(O)c(O)c1
active: [2] 29.2 µM | [3] 20 µM | [4] 32.8 µM | [5] 24 µM | [7] 27.3 µM | [10] 30.6 µM | [8] 19.2 µM
inactive: [1]

C=CC(C)(CCC=C(C)C)OC(C)=O (stereo not drawn)
not listed: [6] | [9] | [10]
inactive: all other assays above

CCCCc1oc2ccccc2c1C(=O)c1cc(I)c(OCCN(CC)CC)c(I)c1
inactive: [1]
active: [2] 10.8 µM | [3] 25.2 µM | [4] 23.5 µM | [5] 24.3 µM | [7] 10.5 µM | [8] 22.7 µM

CCCCC(CC)C(=O)OCCOCCOCCOCCOC(=O)C(CC)CCCC (stereo not drawn)
active: [2] 20 µM
not listed: [6] | [9] | [10]
inactive: all other assays above

OCC(CO)(CBr)CBr
not listed: [6] | [9] | [10]
inactive: all other assays above

OCCN1CN(CCO)CN(CCO)C1
inactive: [1]
active: [2] 25.7 µM | [3] 20 µM | [4] 36.6 µM | [5] 31.1 µM | [7] 31.1 µM | [8] 20 µM

CC[N+](CC)(CC)Cc1ccccc1
not listed: [6] | [9] | [10]
inactive: all other assays above

Cc1ccc(N=Nc2c(O)ccc3ccccc23)c(C)c1
active: [3] 7.3 µM
not listed: [6] | [9] | [10]
inactive: all other assays above

CCOC(=O)CN[C@@H](C(=O)N1CC[C@H]1C(=O)NCc1ccc(/C(N)=N/O)cc1)C1CCCCC1
not listed: [6] | [9] | [10]
inactive: all other assays above

O=C(O)CCC(F)(F)C(F)(F)C(F)(F)C(F)(F)C(F)(F)F
not listed: [6] | [9] | [10]
inactive: all other assays above

COCN(COC)c1nc(N(COC)COC)nc(N(COC)COC)n1
not listed: [6] | [10]
inactive: all other assays above

Clc1ccc(Nc2nnc(Cc3ccncc3)c3ccccc23)cc1
not listed: [6] | [10]
inactive: all other assays above

CN(C)c1ccc(C(=C2C=CC(=[N+](C)C)C=C2)c2ccccc2)cc1
active: [1] 0.0082 µM | [2] 0.0379 µM | [3] 0.025 µM | [4] 0.0138 µM | [5] 0.00781 µM | [7] 0.00857 µM | [10] 0.026 µM | [8] 0.0082 µM

O=C(O)CCC(F)(F)C(F)(F)C(F)(F)C(F)(F)C(F)(F)C(F)(F)F
not listed: [6]
inactive: all other assays above

CS(=O)(=O)c1ccc([C@@H](CC2CCCC2)C(=O)Nc2cnccn2)cc1Cl
not listed: [6] | [9] | [10]
inactive: all other assays above

CN(C)CCOC(c1ccccc1)c1ccccc1
not listed: [2] | [6]
inactive: all other assays above

Cc1[nH]nc2c1N=C(c1ccccc1Cl)c1cc([N+](=O)[O-])ccc1N2
active: [1] 2.36 µM | [2] 3.38 µM | [3] 4.61 µM | [4] 4.86 µM | [5] 3.99 µM | [7] 4.7 µM | [8] 4.48 µM

O=C1NS(=O)(=O)c2ccccc21
not listed: [6] | [10]
inactive: all other assays above

C=COC(=O)C(C)(C)CCCCCC
inactive: [1]
active: [2] 32.4 µM | [3] 32.5 µM | [4] 0.371 µM | [5] 31.1 µM | [7] 4.12 µM | [10] 31.1 µM | [8] 32.2 µM

Source: PubChem BioAssay (EPA / NIEHS)
